Sampled rows, rich in hits. Any-hit rate of the full collection: about 6.9%.
Beta apoptosis: beta cell apoptosis inhibition | INS-1E cytokine-induced death, ATP luminescence, 48 h; percent of positive-control rescue, neutral wells zero | protection from apoptosis, % (no concentration beside the values) | 300,000 compounds, 0.8% hits | AID 435005;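 active means Every replicate reaches about 75%, or at least half do and their mean reaches it too, limit read from the data; inconclusive means At least half of replicates reach the limit but their mean does not; inactive means Under half of replicates reach the limit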;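 further: higher means more ATP so stronger rescue from cytokine killing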
SKKanGAS inh: SKKanGAS growth inhibition. S. pyogenes SKKanGAS, kanamycin growth, BacTiter-Glo, 6 h. inhibition, % at 7.5 µM. 300,000 compounds, 1.3% hits. AID 1662;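 active means mean replicate score, as percent of positive control median, at least 50; inconclusive means mean below 50 but one replicate at or above 50; inactive means mean and every replicate below 50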;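 further: strain carries kanamycin resistance gene driven by streptokinase promoter and grows in 40 µg/ml kanamycin; loss of luminescence reflects streptokinase promoter inhibition or plain growth inhibition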
Mdm2-MdmX inh: inhibitors of human Mdm2/MdmX interaction; 330,000 compounds, 3% hits; inhibition, % at 8 µM; SaOS-2 split-luciferase Mdm2/MdmX complementation, luminescence;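 active means inhibition of at least 50% at 8 µM in the primary screen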
Target sequence (O15151 whole entry, looked up): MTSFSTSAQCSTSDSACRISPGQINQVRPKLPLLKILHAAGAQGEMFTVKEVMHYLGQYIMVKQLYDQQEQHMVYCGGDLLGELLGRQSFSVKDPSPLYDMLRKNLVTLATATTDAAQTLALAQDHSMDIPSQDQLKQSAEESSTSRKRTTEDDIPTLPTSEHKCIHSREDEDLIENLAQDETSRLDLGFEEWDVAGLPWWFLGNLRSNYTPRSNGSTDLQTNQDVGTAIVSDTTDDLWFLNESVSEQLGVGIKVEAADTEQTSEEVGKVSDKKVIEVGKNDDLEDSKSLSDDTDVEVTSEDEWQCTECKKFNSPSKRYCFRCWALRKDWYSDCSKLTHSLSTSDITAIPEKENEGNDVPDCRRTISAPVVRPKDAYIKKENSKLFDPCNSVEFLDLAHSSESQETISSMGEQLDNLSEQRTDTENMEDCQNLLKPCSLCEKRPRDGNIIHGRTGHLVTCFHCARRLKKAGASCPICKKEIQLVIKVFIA
Target sequence (Q00987 whole entry, looked up): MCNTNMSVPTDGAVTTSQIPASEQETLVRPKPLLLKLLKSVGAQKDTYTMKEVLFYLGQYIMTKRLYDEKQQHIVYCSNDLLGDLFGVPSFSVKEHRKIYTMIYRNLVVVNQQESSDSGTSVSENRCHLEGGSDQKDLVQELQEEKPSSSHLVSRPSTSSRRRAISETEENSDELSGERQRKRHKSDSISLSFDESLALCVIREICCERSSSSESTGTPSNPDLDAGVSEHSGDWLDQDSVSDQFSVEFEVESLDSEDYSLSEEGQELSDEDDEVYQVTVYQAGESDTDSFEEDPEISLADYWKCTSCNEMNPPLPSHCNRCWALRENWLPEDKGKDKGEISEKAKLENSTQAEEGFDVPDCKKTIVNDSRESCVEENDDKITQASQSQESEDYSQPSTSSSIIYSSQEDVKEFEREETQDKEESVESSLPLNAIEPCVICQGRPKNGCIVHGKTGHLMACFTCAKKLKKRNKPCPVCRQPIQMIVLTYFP
NR3A LBD binder: modulates the human NR3A ligand-binding domain; NR3A LBD differential scanning fluorimetry, Tm shift; 0% = protein alone, 100% = glycine-bound protein; Tm shift relative to glycine control, % at 25 µM; 340,000 compounds, 2.5% hits; AID 1259313;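 active means melting temperature shift of at least 10% of the positive control shift, at one fixed dose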
MPTP block: inhibitors of mitochondrial permeability transition pore; isolated mouse mitochondria, Ca2+ swelling absorbance, 30 min; 360,000 compounds, 1.4% hits; AID 602449; inhibition, % at 10 µM;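 active means inhibition of 50% or more, scaled per plate between neutral and stimulator controls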
CSC inhib: blocks cancer stem cells | inhibition, % at 7.5 µM | cancer stem cell-like cells viability, luminescence | 300,000 compounds, 1.1% hits; in the data active means inhibition above about 75%; inconclusive means no clear call, values can overlap the other calls; tested in HMLE shEcad cells
MPTP counter: mitochondrial membrane potential, counter-screen; shares compounds with MPTP block; isolated mitochondria, Rhodamine 123 fluorescence; inhibition, % at 10 µM; 5,000 compounds, 78% hits; in the data active means inhibition above about 22%
MPTP abs DR: dose response confirmation of mitochondrial permeability transition pore inhibitors; shares compounds with MPTP block; isolated mitochondria swelling, absorbance; IC50, µM; 780 compounds, 58% hits; AID 651561; in the data active means IC50 below about 20 µM
MPTP counter DR: active in counter-screen for permeability transition pore inhibitors; shares compounds with MPTP block; isolated mitochondria counterscreen, fluorescence read-out; IC50, µM; 780 compounds, 49% hits; in the data active means IC50 below about 80 µM
Hits are given with their value; – = inactive; ? = inconclusive; · = no result shown.

SMILES	Beta apoptosis	SKKanGAS inh	Mdm2-MdmX inh	NR3A LBD binder	MPTP block	CSC inhib	MPTP counter	others
Cn1c(=N)n(CC(O)c2cccc3ccccc23)c2ccccc21 (centres undefined)	–	–	–	–	89.5	–	–	MPTP abs DR=3.39;MPTP counter DR=36.8
Cc1c(C(=O)Nc2cccc([N+](=O)[O-])c2)csc1-c1ccccc1	–	–	–	13	85	–	89
CC(NC(=O)Nc1cccnc1)(C(F)(F)F)C(F)(F)F	–	–	–	–	–	–	·
CCCc1ccc(Oc2cn[nH]c2-c2ccc(O)c(C)c2O)cc1	·	88.5	–	–	88.9	123.5	83.1
O=C(Nc1ccc(F)c(Cl)c1)C1CC2CCC1C2 (centres undefined)	·	–	–	–	57	·	79
Cc1ccc(OCCNS(=O)(=O)c2ccc(N3CCCC3=O)cc2)cc1C	–	–	–	–	104	–	92
CCCC/C(C)=N/NC(=O)CN(c1ccc(Br)cc1)S(=O)(=O)c1ccccc1	–	–	–	–	–	–	·
O=C(Nc1ccc(F)c(F)c1)c1cnc(-c2ccccc2)nc1-c1ccccc1	–	–	–	–	71.6	–	–	MPTP abs DR=–;MPTP counter DR=7.04
Oc1ccccc1/C=N/NC(=S)NC1CC2C=CC1C2 (centres undefined)	·	91.5	–	–	56.6	–	70.4
CCOC(=O)C1(CCOc2ccccc2)CCN(Cc2ccc(OC)cc2)CC1	–	–	·	–	87	–	36
COc1ccc(S(=O)(=O)Nc2c(C(=O)O)[nH]c3ccc(OC)cc23)cc1	–	–	–	–	–	–	·
CC1CN(C(=O)COC(=O)c2cccc(S(=O)(=O)N3CCc4ccccc43)c2)CC(C)O1 (centres undefined)	–	·	–	–	–	–	·
Fc1ccccc1CN1CCCN(C(=S)Nc2cccc(Cl)c2)C1	–	–	–	–	92	–	76
C=CCn1c(SCC(=O)c2cccs2)nc2sc(CC)cc2c1=O	–	–	–	–	91	–	77
CC(C)N(CCNC(=O)c1nn(Cc2ccccc2)c(=O)c2ccccc12)C(C)C	–	–	–	·	–	–	·
c1ccc2c(CSc3ncnc4nc[nH]c34)cccc2c1	–	–	–	–	55.8	–	41.3
Cc1ccnc(NC(=O)c2cccc(S(=O)(=O)N3CCN(c4ccc(F)cc4)CC3)c2)c1	–	–	–	–	–	–	·
Cc1cc(C)n(CC(=O)NNC(=O)C2CC(=O)N(Cc3ccccc3Cl)C2)n1 (centres undefined)	–	–	–	–	–	–	·
Oc1cc2c(cc1O)C1c3ccc(O)c(O)c3OCC1(O)C2 (centres undefined)	–	·	–	–	–	–	·
Cc1nc2ccccc2n1/N=C/c1ccc([N+](=O)[O-])o1	–	–	–	–	–	?	·
S=C(Nc1ccc(Nc2ccccc2)cc1)NC1CCCCCC1	–	–	–	–	63	78	66
CCn1c(O)c(C=C2N=c3ccccc3=N2)sc1=S	–	–	–	–	–	–	·
O=C(C[C@H]1C[C@H](C(=O)N2CCOCC2)[C@@]2(CCC3CCCC3)c3[nH]c4cc(-c5ccco5)ccc4c3CCN2C1=O)NCc1ccco1	·	·	–	–	–	·	·
COC(=O)c1cc(NC(=S)NCc2ccc(Cl)cc2)cc(C(=O)OC)c1	–	–	–	24.6	98.1	–	79.2
Cc1[nH]c2ccccc2c1CCO	–	–	–	–	–	–	·
SMILES	Beta apoptosis	SKKanGAS inh	Mdm2-MdmX inh	NR3A LBD binder	MPTP block	CSC inhib	MPTP counter	others
O=C1c2cc(Cl)ccc2OC2(CCNCC2)C12CC(c1ccc(Cl)cc1)=NO2 (centres undefined)	–	–	–	–	–	–	·
c1ccc(CNc2nc(NCCOc3ccccc3)c3sccc3n2)cc1	·	·	·	·	–	·	·
O=C(NNC1=Nc2cccc3cccc1c23)c1ccc(Br)cc1	–	114	·	–	83	–	67
CCOC(=O)C1(Cc2cccc(OC)c2)CCN(Cc2ccc(C)s2)CC1	–	–	–	–	97	–	85
COc1ccc(Nc2ncnc3sc(-c4ccccc4)cc23)cc1	–	–	–	16.4	71.2	–	61.1
CC(C)N=c1scc(-c2cccs2)n1/N=C/c1ccc(O)c(O)c1O	–	·	–	–	95.0	–	50.1
O=C(CCNC(=O)c1ccco1)Nc1ccc(F)c(Cl)c1	–	–	–	–	–	–	·
CCOc1cc(/C=C2\C(=N)N3N=C(S(C)(=O)=O)SC3=NC2=O)ccc1OCCOc1cccc(OC)c1	–	–	–	–	–	–	·
OC[C@@H]1[C@@H](c2ccccc2)C(c2ccc(F)cc2)=NN1c1ccccc1	·	·	–	–	–	·	·
CC(=O)N1CCCc2ccc(NS(=O)(=O)c3ccccc3)cc21	–	–	–	–	–	–	·
CC(C)(C)NS(=O)(=O)c1ccc(NC(=O)C(Sc2ccccc2)c2ccccc2)cc1 (centres undefined)	–	–	–	23	65	–	73
Cc1noc(C)c1C(=O)OCC(=O)NC1CCCCC1C (centres undefined)	·	·	–	–	–	·	·
Cc1ccc(NC(=O)C2CCN(S(=O)(=O)c3ccc(N4CCCC4=O)cc3)CC2)cc1Cl	122	–	–	–	102	–	108
CCCCN(Cc1ccco1)S(=O)(=O)c1csc(C(N)=O)c1	–	–	–	–	–	–	·
OCCNCc1cc(Br)ccc1OCc1ccc(Cl)cc1Cl	·	–	·	–	82	·	20
CCOc1ccccc1NC(=O)CSc1nc2nc(-c3cccs3)cc(C(F)(F)F)c2c(=O)[nH]1	–	–	–	–	69	–	55
CCN1CCN(C(=O)N(c2ccccc2)c2ccccc2)CC1	–	–	–	–	–	–	·
O=C(NNc1c2ccccc2nc2ccccc12)c1ccccc1O	–	–	–	18	87	?	43
COc1cc(/C=N\NC(=O)c2ccc(Cn3nc([N+](=O)[O-])c(Cl)c3C)o2)ccc1O	–	–	–	–	–	–	·
Cc1ccc(O)c(-c2cc(C(F)(F)F)[nH]n2)c1	–	–	–	–	63	–	67
CCOC(=O)CC(=O)Nc1ncnc2c1C(c1ccccc1)c1c(ccc3ccccc13)O2 (centres undefined)	–	·	–	–	–	·	·
FC(F)(F)c1nnc(Nc2ccc(Cl)cc2)s1	–	–	–	–	79	–	75
C#CC(C)OC(=O)Nc1cnccc1C(F)(F)F (centres undefined)	–	–	–	–	–	–	·
